# Data: the supplement of paper PMC11402862
# Target: FXR LBD (GAL4 fusion) (UniProt Q96RI1)
# Experiment: luciferase reporter transactivation, fold of solvent control; higher = stronger receptor activation
# Settings: HEK293T, exposure time: 24 h
# Method: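 HEK293T cells were transiently transfected with a GAL4-DBD fused to the ligand-binding domain of a human nuclear receptor (PPARα, PPARγ, PPARδ, FXR, LXRα, PXR, RARα or CAR), the GAL4-(UAS)5-TK firefly luciferase reporter and a Renilla luciferase normalisation plasmid. Cells were exposed to compound for 24 h in 0.5% DMSO. Firefly/Renilla luciferase was expressed as fold of the solvent control (=1). Values are the mean of 2-3 biological replicates; receptor agonists were used as positive controls.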
# Sequence of FXR LBD (GAL4 fusion) (Q96RI1 whole entry, looked up, the tested form may be a part): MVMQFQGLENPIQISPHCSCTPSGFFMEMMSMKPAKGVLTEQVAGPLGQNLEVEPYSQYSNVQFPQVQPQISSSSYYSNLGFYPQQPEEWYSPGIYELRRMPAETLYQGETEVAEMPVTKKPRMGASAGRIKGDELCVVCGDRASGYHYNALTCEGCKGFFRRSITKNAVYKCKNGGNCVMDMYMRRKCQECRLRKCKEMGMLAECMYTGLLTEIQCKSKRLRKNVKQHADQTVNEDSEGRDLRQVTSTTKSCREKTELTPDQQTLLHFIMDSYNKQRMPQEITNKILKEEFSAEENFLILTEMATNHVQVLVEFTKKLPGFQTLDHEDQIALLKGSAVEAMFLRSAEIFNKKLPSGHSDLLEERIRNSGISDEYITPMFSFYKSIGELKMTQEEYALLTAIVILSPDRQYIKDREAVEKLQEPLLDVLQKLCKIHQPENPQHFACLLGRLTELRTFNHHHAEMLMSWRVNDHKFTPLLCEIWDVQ
SMILES,luciferase reporter transactivation (concentration: 1 µM),luciferase reporter transactivation (concentration: 5 µM),luciferase reporter transactivation (concentration: 10 µM),luciferase reporter transactivation (concentration: 25 µM),luciferase reporter transactivation (concentration: 50 µM),luciferase reporter transactivation (concentration: 100 µM),luciferase reporter transactivation (concentration: 250 µM),luciferase reporter transactivation (concentration: 500 µM),luciferase reporter transactivation (concentration: 2.5 µM)
O=C(O)C(F)(F)C(F)(F)F [perfluoropropanoic acid],1.54,1.63,1.39,0.693,1.46,1.43,1.27,1.62,–
NS(=O)(=O)C(F)(F)C(F)(F)C(F)(F)C(F)(F)C(F)(F)C(F)(F)C(F)(F)C(F)(F)F [perfluorooctane sulfonamide],0.705,1.1,0.752,–,–,1.01,–,–,0.788
